BAZ2B inh: qHTS Assay for Inhibitors of BAZ2B; AlphaScreen BAZ2B-H3K14Ac peptide displacement; AID 504333, 2011; Potency, µM (highest dose often 114 µM), for inactives: at the highest dose activity change, negative = inhibition, usual class: inhibitors; actives 4.4% (n = 360,000); also: potency is read from the fitted curve at half-maximal effect; % is scaled to controls: 0 for no effect and ±100 for the full control effect; nearly all actives have a fitted effect of over 60% in size
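Protein-peptide AlphaScreen: BAZ2B 50 nM, b-H3K14Ac 50 nM, 1x PBS pH 7.4 + 0.01% Tween-20. Preincubation 30 min RT; cpd 30 min RT (top 110 uM); beads 20 min RT, light-protected.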
JMJD2A Tudor inh: qHTS Assay for Inhibitors of JMJD2A-Tudor Domain. AlphaScreen JMJD2A-Tudor / H3K4me3 peptide binding. actives 4.4% (n = 390,000). Potency, µM (top dose mostly 114 µM), without a hit: at the highest dose activity change, negative = inhibition, most hits filed as inhibitors; also: potency is read from the fitted curve at half-maximal effect; % is scaled to controls: 0 for no effect and ±100 for the full control effect; nearly all actives have a fitted effect of over 50% in size
CtBP-E1A inh: qHTS Assay for Inhibitors of the CtBP/E1A Interaction | AlphaScreen GST-E1A/His-CtBP binding, 1536-well; hits give low values | CtBP / adenovirus E1A interaction (AlphaScreen) | AID 651724, 2012 | activity change, % (concentration not given with the values) | actives 0.49% (n = 340,000); in the data active = activity change below about -65%; inconclusive = mostly about -30% to -63%; also: % is scaled to controls: 0 for no effect and ±100 for the full control effect
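In 5 uL wells, 23 nL compound meets equimolar GST-E1A and His-CtBP (5X stock 125 nM each) for 2 h, 37 °C. Beads (5X, 50 ug/mL) then 1 h, 37 °C, dark.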
HP1b binding inh: HTS for Inhibitors of HP1-beta Chromodomain Interactions with Methylated Histone Tails. actives 0.56% (n = 390,000). AlphaScreen HP1-beta / biotin-H3K9me3 peptide binding. Potency, µM (series often up to 114 µM), without a hit: at the top dose activity change, negative = inhibition, most hits filed as inhibitors. Chromobox protein homolog 1 (Homo sapiens), P83916; also: potency is read from the fitted curve at half-maximal effect; nearly all actives have a fitted effect of over 70% in size
Target sequence (P83916 whole entry, looked up): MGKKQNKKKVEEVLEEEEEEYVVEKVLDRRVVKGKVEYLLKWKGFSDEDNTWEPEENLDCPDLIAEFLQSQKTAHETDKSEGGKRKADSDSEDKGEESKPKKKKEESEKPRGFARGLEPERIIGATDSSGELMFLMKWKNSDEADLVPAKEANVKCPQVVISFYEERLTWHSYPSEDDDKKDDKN
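Compound inhibition of the preformed complex between 50 nM HP1-beta and 50 nM biotinylated H3K9me3 peptide was read by AlphaScreen. Buffer was PBS pH 7.4 with 0.01% Tween-20. Incubations ran 30 min at room temperature, with 10 ug/mL donor/acceptor beads.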
Six1-Eya2 inh: qHTS Assay for Inhibitors of the Six1/Eya2 Interaction | AlphaScreen GST-Six1/His-Eya2 binding, biochemical; hits give low values | actives 0.56% (n = 360,000) | AID 651725, 2012 | Homeobox protein SIX1 (Homo sapiens) + Protein phosphatase EYA2 (Homo sapiens), … | activity change, % (no concentration beside the values); in the data active = activity change below about -65%; inconclusive = mostly about -30% to -63%; also: % is scaled to controls: 0 for no effect and ±100 for the full control effect
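Compounds are tested against tagged Six1 and Eya2 proteins bridged by glutathione donor and nickel acceptor beads; after a one-hour incubation at 37 °C without light, AlphaScreen emission is recorded.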
G9a block: qHTS Assay for Inhibitors of Histone Lysine Methyltransferase G9a | Histone-lysine N-methyltransferase EHMT2 (Homo sapiens), Q96KQ7 | G9a H3K9 monomethylation, AlphaScreen, 2 h | Potency, µM (doses to about 102 µM), inactives show at the highest dose activity, negative = inhibition, most hits filed as inhibitors | AID 504332, 2011 | actives 8.8% (n = 350,000); also: potency is read from the fitted curve at half-maximal effect; % is scaled to controls: 0 for no effect and ±100 for the full control effect; nearly all actives have a fitted effect of over 75% in size
Target sequence (Q96KQ7 913-1193 limits assumed): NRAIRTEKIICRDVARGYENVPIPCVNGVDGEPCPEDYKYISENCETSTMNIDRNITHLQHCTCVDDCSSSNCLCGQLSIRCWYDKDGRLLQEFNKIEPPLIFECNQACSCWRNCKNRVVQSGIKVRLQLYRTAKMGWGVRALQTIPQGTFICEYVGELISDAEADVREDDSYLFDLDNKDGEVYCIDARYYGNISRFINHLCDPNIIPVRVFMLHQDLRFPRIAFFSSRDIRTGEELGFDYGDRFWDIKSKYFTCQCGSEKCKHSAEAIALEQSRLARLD
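Step 1: enzyme (final 20 nM) with compound, 15 min RT. Step 2: substrate peptide 500 nM and SAM 20 uM, 2 h RT. Step 3: anti-H3K9me1 antibody and AlphaScreen beads, 10 min, then plate read.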
The depositor's hits bear a star; ? = inconclusive; . = not tested or not shown; [ ] = remark or other dose. Only some compounds are listed: those with a hit (about 10% of all), similar ones and a draw of the others. Unless noted, calls follow the shape of the dose curve; as a rule, active = well fitted inhibition curve with a large enough effect; inconclusive = small, poorly fitted or top-dose-only effect; inactive = no such curve, though single readings can be large or run the other way.

SMILES | BAZ2B inh | JMJD2A Tudor inh | CtBP-E1A inh | HP1b binding inh | Six1-Eya2 inh | G9a block
Cn1c(-c2ccccc2)cnc1NCc1cc(Cl)ccc1O | 56.2µM* | 35.5µM* | -22.5 | ? | ? | .
Cc1ccccc1C(=O)Nc1ccc2c(C#N)c3nc4ccccc4nc3n2c1 | 50.1µM* | -32.4% | -70.6* | -9.9% | ? | 5.01µM*
O=C(CCl)Nc1sccc1C(=O)c1ccccc1 | . | -19.7% | -5.4 | 6.9% | 5.3 | .
c1ccc(-c2nc3nc4ccccc4nc3n2Cc2ccco2)cc1 | -9.0% | -24.0% | 0.0 | 10.4% | -21.3 | 15.8µM*
NC(=O)c1c(NC(=O)c2cnccn2)sc2c1CCCC2 | -22.5% | -7.5%[11.4 µM] | . | 24.6% | ? | 8.91µM*
CCCC(=O)Nc1ccc2c(c1)nc(CN1CCN(C(C)=O)CC1)n2C | 1.5%[57.1 µM] | 9.7% | -6.0 | 28.7% | -1.5 | 50.1µM*
CCC(=C(c1ccc(OC)cc1)c1ccc(OC)cc1)c1cn(CC(O)CN2CCN(C)CC2)c2ccccc12 (stereo unspecified) | 44.7µM* | 28.2µM* | -0.8 | 50.1µM* | -27.4 | 39.8µM*
O=c1nc2ccccc2c2n1CC(CN1CCN(c3ccccc3F)CC1)N2 (stereo unspecified) | -23.4% | -17.0% | -5.2 | 33.3% | 6.0 | 24.9%[0.501 µM]
COC(=O)Nc1ccc(NC(C)=O)cc1 | 3.9% | -10.8% | 7.1 | 18.4% | 0.7 | 8.2%[59 µM]
CCCS(=O)(=O)N1CC(=O)N(c2ccc(Cl)cc2C)C(C)(C(=O)NC2CCCC2)C1 (stereo unspecified) | 7.4% | -12.9% | . | 22.1% | . | -27.8%[59 µM]
O=C(NCc1ccccn1)[C@@H]1CCCN1C(=O)[C@@H]1CCCN1C(=O)c1cccs1 | . | . | 8.3 | . | -1.9 | .
O=C(C1=C(O)C(=O)N(CCCN2CCOCC2)C1c1ccncc1)c1cc2ccccc2o1 (stereo unspecified) | 0.7% | . | . | . | . | ?
CCc1nnc(NS(=O)(=O)c2ccc(N/C=C/C(=O)c3ccc(C)cc3)cc2)s1 | 50.1µM* | ? | -12.0 | 33.8% | -17.9 | 39.8µM*
C#CCOCCOCCOCCNc1nc(N2CCN(C(=O)[C@H](CC(N)=O)n3cc(C(N)[C@@H](C)CC)nn3)CC2)nc(N2CCN(C(=O)[C@H](CCCCN)n3cc([C@@H](N)CC(N)=O)nn3)CC2)n1 (stereo partly specified) | . | 79.4µM* | -13.6 | 22.7% | -5.9 | .
Fc1ccccc1-n1cc(-c2ccccc2)[nH]c1=S | ? | ? | -2.5 | 1.2% | -3.0 | 3.55µM*
CN1CCN(CCCCOc2ccc(Br)cc2)CC1 | 56.2µM* | 20µM* | . | ? | -6.6 | 4.47µM*
Cc1cc(C(=O)N/N=C/c2cc(Cl)cc([N+](=O)[O-])c2O)n[nH]1 | 50.1µM* | ? | -80.9* | 26.8% | ? | .
O=C(CCc1n[nH]c(=O)[nH]c1=O)N/N=C/c1ccco1 | 50.1µM* | -31.2% | -2.7 | 18.7% | -22.6 | ?
CC(C)c1ccc(NC2CCCN(C(=O)c3cccc4nccnc34)C2)cc1 (stereo unspecified) | -24.9% | -10.4% | -21.4 | 4.6% | -10.4 | -5.8%[59 µM]
CN(C)/C=C1\SC(=S)N(c2ccc(F)cc2)C1=O | -27.9% | -18.6% | -0.6 | -25.1% | -3.7 | 63.1µM*
Cc1ccc(NC(=O)CSc2nc(NS(=O)(=O)c3ccccc3)cc(=O)[nH]2)cc1 | ? | 50.1µM* | -2.6 | -18.0% | ? | ?
O=C(CCNS(=O)(=O)c1ccccc1F)N1CCN(C/C=C/c2ccccc2)CC1 | 7.6% | -19.7% | 6.7 | 1.1% | 7.1 | -8.1%[0.501 µM]
CC(C)NC(=O)N(C)C[C@H]1Oc2ncc(Br)cc2C(=O)N([C@H](C)CO)C[C@@H]1C | . | . | 3.1 | . | 2.7 | .
CC(=O)c1ccc(N2CC(C)(C)C2=O)cc1 | -3.4% | -15.4% | 2.3 | 7.3% | 4.7 | -0.1%
CCn1c(SCC(=O)c2ccc(OC)cc2)nnc1C1CC1 | -0.2% | 100µM* | 2.0 | -2.8% | 7.8 | 15.2%[12.7 µM]
SMILES | BAZ2B inh | JMJD2A Tudor inh | CtBP-E1A inh | HP1b binding inh | Six1-Eya2 inh | G9a block
O=C(NCc1ccccc1)C(c1ccc(-c2ccccc2)cc1)N1CCN(CCN2CCOCC2)CC1 (stereo unspecified) | . | . | 2.5 | . | 0.8 | .
COc1ccc(CCn2nnnc2CN2CCN(C(=O)c3ccco3)CC2)cc1OC | 4.7% | -3.5% | 5.3 | 29.7% | 2.1 | -7.0%[0.501 µM]
O=C(Nc1ccc(Br)cn1)c1cccc(-c2cc3ccccc3oc2=O)c1 | ? | -30.5% | 12.1 | -1.8% | 5.8 | 25.1µM*
CCCC(C)c1nnc(NC(=O)C2CC(=O)N(CCc3ccc(F)cc3)C2)s1 (stereo unspecified) | -18.3% | ? | 3.9 | ? | -6.6 | 7.94µM*
O=C1CC(N2CCN(S(=O)(=O)c3ccccc3F)CC2)C(=O)N1c1ccccc1Cl (stereo unspecified) | -5.9% | -4.8% | 1.9 | 46.0% | 4.7 | -0.8%[12.7 µM]
COc1ccc(C(=O)c2c(N)c(C(=O)Nc3ccccc3Cl)c3ccccn23)cc1 | 1.8% | -3.7% | . | 19.8% | . | 1.9%[59 µM]
O=S(=O)(c1ccc(NC(=S)N/N=C/c2ccc(O)c(O)c2)cc1)N1CCOCC1 | ? | ? | -27.2 | -14.2% | -13.1 | .
O=C(Nc1cccc(C(F)(F)F)c1)c1cc(S(=O)(=O)N2CCCC2)c[nH]1 | -2.6% | -20.4% | . | 1.7% | . | -22.6%[59 µM]
CN(C)c1ccc(/C(=N\O)c2ccccc2)cc1 | -10.4% | 50.1µM* | -19.3 | -35.2% | -18.3 | 14.1µM*
CCC(C(=O)N1CCN(c2cc(C)ccc2C)CC1)n1nc(C)n2c(cc3occc32)c1=O (stereo unspecified) | ? | -32.9% | . | 6.5% | . | -34.4%[59 µM]
CC1=CC(C)(C)N2C(=O)C(=Nc3ccc(O)cc3)c3cccc1c32 | 35.5µM* | -29.4%[11.4 µM] | ? | 39.8µM* | ? | 5.01µM*
COc1ccc(N2CCN(C(=O)COC(=O)c3ccco3)CC2)cc1 | -14.4% | -9.5% | -3.1 | 16.6% | 10.8 | .
CC1CCCN(S(=O)(=O)c2ccc(S(=O)(=O)N3CCCC3)cc2)C1 (stereo unspecified) | -8.1% | 0.7% | 4.2 | 19.3% | 0.7 | -3.7%
CCOC(=O)c1c(C)[nH]c(C)c1S(=O)(=O)N1CCC(C(=O)N2CCN(c3cccc(C)c3C)CC2)CC1 | -33.2% | -35.3% | . | 8.1% | . | -34.0%[59 µM]
